Data published in PubChem BioAssay AID602122 (National Center for Advancing Translational Sciences (NCATS), 2011).
Calls of active or inactive are those of the source.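 How the source made its calls: active means translocation seen by eye under the microscope after immunostaining of patient fibroblasts; inconclusive means translocation result judged unclear; inactive means no translocation seen.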

Biological target: Lysosomal alpha-glucosidase (Homo sapiens) (UniProt P10253)
Test: qHTS for Activators of Human alpha-Glucosidase as a Potential Chaperone Treatment of Pompe Disease: Fibroblast Translocation
Settings: Pompe patient fibroblasts, GAA immunostaining lysosomal translocation, 6 d
Text: Alpha-glucosidase is responsible for hydrolysis of terminal, non-reducing 1,4-linked alpha-D-glucose residues with release of alpha-D-glucose. It is a lysosomal hydrolase that is required for the degradation of a small percentage (1-3%) of cellular glycogen in human. Deficiency of this enzyme results in glycogen-storage disease type II (GSDII), also referred to as Pompe disease, an autosomal recessive disorder. Structurally normal glycogen is accumulated in lysosomes and cytoplasm in affected patients, primarily in muscle tissues. Excessive glycogen storage within lysosomes may interrupt normal functioning of other organelles and leads to cellular injury. In turn, this leads to enlargement and dysfunction of the entire organ involved (eg, cardiomyopathy and muscle weakness). It has reported that the improper folding and trafficking of alpha-glucosidase resulting from the genetic mutations may account for a significant number of Pompe patients. […] We optimized this alpha-glucosidase assay in 1536-well plate format for identifying the novel small molecule inhibitors with the structures other than the sugar analogs in order to develop the new pharmacological chaperones. Validated hits were tested in this fibroblast translocation assay that measures fluorescence through immunostaining Pompe patient derived fibroblasts. NIH Chemical Genomics Center [NCGC] […]

Compound | outcome
CCCN1CNc2c(c(=O)[nH]c(=S)n2Cc2ccc(OC)c(OC)c2)C1 | active; yes
